The panel holds about 83,000 compounds, 20% with a hit somewhere; the sample as a whole holds those more often.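 Method: cells in 96-well plates; compound added at one concentration; 48 h incubation; percent growth measured; values under 10 scored active.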 Unmarked numbers belong to inactive results. Activity calls are given as the source filed them.
Legend:
Assay in all cases: NCI-60 one-dose screen, 48 h (100 = growth as untreated, 0 = no growth, -100 = all killed)
Conditions in all cases: 10 µM unless noted
SK-MEL-2 melanoma = system: SK-MEL-2 melanoma
EKVX NSCLC = system: EKVX NSCLC
SN12C renal = system: SN12C renal
UO-31 renal = system: UO-31 renal
TK-10 renal = system: TK-10 renal
ACHN renal = system: ACHN renal
CAKI-1 renal = system: CAKI-1 renal
A498 renal = system: A498 renal
CCRF-CEM leukemia = system: CCRF-CEM leukemia
SR leukemia = system: SR leukemia
RPMI-8226 leukemia = system: RPMI-8226 leukemia
OVCAR-5 ovarian = system: OVCAR-5 ovarian
OVCAR-4 ovarian = system: OVCAR-4 ovarian
SK-OV-3 ovarian = system: SK-OV-3 ovarian
IGROV1 ovarian = system: IGROV1 ovarian
OVCAR-3 ovarian = system: OVCAR-3 ovarian
HS 578T breast = system: HS 578T breast
NCI/ADR-RES ovarian = system: NCI/ADR-RES ovarian
OVCAR-8 ovarian = system: OVCAR-8 ovarian
MOLT-4 leukemia = system: MOLT-4 leukemia

In the case of `Nc1ncc(-c2ccc3ncnc(N4CCc5ccc(Cl)cc54)c3c2)cn1`, the growth (SK-MEL-2 melanoma) is reported as -53.3% (active), the growth (EKVX NSCLC) is reported as 2.36% (active) and the growth (SN12C renal) is reported as 7.41% (active). For the same compound, the growth (UO-31 renal) was -21.7% (active), the growth (TK-10 renal) was -30.3% (active) and the growth (ACHN renal) was 3.09% (active). The growth (CAKI-1 renal) was 5.95% (active), the growth (A498 renal) was -55.2% (active) and the growth (CCRF-CEM leukemia) was 4.45% (active). For the same compound, the growth (SR leukemia) was -10.6% (active), the growth (RPMI-8226 leukemia) was -35.6% (active) and the growth (OVCAR-5 ovarian) was 7.02% (active). For the same compound, the growth (OVCAR-4 ovarian) was 2.15% (active), the growth (SK-OV-3 ovarian) was -22.2% (active) and the growth (IGROV1 ovarian) was -47.7% (active). The growth (OVCAR-3 ovarian) was 3.17% (active), the growth (HS 578T breast) was -24.5% (active) and the growth (NCI/ADR-RES ovarian) was 3.68% (active).

`CCOC(=O)CC1CSC(N/N=C(/C)c2cccc(C(F)(F)F)c2)=N1` (stereo not drawn) gave a growth (SK-MEL-2 melanoma) of 123%, a growth (EKVX NSCLC) of 89.3% and a growth (SN12C renal) of 103%. For the same compound, the growth (UO-31 renal) was 80.2%, the growth (TK-10 renal) was 95.8% and the growth (ACHN renal) was 106%. The growth (CAKI-1 renal) was 91.6%, the growth (A498 renal) was 97.4% and the growth (CCRF-CEM leukemia) was 104%. For the same compound, the growth (SR leukemia) was 99.6%, the growth (RPMI-8226 leukemia) was 111% and the growth (OVCAR-8 ovarian) was 102%. For the same compound, the growth (OVCAR-5 ovarian) was 105%, the growth (OVCAR-4 ovarian) was 94.1% and the growth (SK-OV-3 ovarian) was 96.1%. For the same compound, the growth (IGROV1 ovarian) was 94.5%, the growth (OVCAR-3 ovarian) was 105% and the growth (HS 578T breast) was 101%. It also gave a growth (NCI/ADR-RES ovarian) of 101%.

`Nc1ncnc2c1N=C(c1ccc([N+](=O)[O-])cc1)CC(c1ccc3c(c1)OCO3)N2` (stereo not drawn) was tested, and the growth (SK-MEL-2 melanoma) was 59.6%, the growth (EKVX NSCLC) was 86% and the growth (SN12C renal) was 102%. For the same compound, the growth (UO-31 renal) was 55.7%, the growth (TK-10 renal) was 107% and the growth (ACHN renal) was 88.3%. It also gave a growth (CAKI-1 renal) of 89.6%, a growth (CCRF-CEM leukemia) of 65% and a growth (MOLT-4 leukemia) of 84.1%. For the same compound, the growth (SR leukemia) was 85.3%, the growth (RPMI-8226 leukemia) was 71.1% and the growth (OVCAR-8 ovarian) was 89.6%. The growth (OVCAR-5 ovarian) was 91.7%, the growth (OVCAR-4 ovarian) was 95.5% and the growth (SK-OV-3 ovarian) was 91.1%. For the same compound, the growth (IGROV1 ovarian) was 51.1%, the growth (OVCAR-3 ovarian) was 90.6% and the growth (HS 578T breast) was 80.7%. It also gave a growth (NCI/ADR-RES ovarian) of 77.6%.

`Cn1cc(-c2csc(-c3cn(CCO)c4ccc(F)cc34)n2)c2cccnc21` was tested, and the growth (SK-MEL-2 melanoma) was 52.2%, the growth (EKVX NSCLC) was 57.4% and the growth (SN12C renal) was 73.2%. For the same compound, the growth (UO-31 renal) was 70.7%, the growth (TK-10 renal) was 47.7% and the growth (ACHN renal) was 69.5%. The growth (CAKI-1 renal) was 78.4%, the growth (A498 renal) was 45.3% and the growth (CCRF-CEM leukemia) was 44.4%. For the same compound, the growth (SR leukemia) was 20.7%, the growth (RPMI-8226 leukemia) was 62.6% and the growth (OVCAR-8 ovarian) was 75.9%. It also gave a growth (OVCAR-5 ovarian) of 65.6%, a growth (OVCAR-4 ovarian) of 36% and a growth (SK-OV-3 ovarian) of 73%. For the same compound, the growth (IGROV1 ovarian) was 51.9%, the growth (OVCAR-3 ovarian) was 49.7% and the growth (HS 578T breast) was 79.8%. For the same compound, the growth (NCI/ADR-RES ovarian) was 45.5%.

`COc1cc(C(=O)n2nc(NCCCc3ccccc3)c3cc(N)ccc32)cc(OC)c1OC` gave a growth (SK-MEL-2 melanoma) of 87.6%, a growth (EKVX NSCLC) of 87.3% and a growth (SN12C renal) of 99.3%. For the same compound, the growth (UO-31 renal) was 68.6%, the growth (TK-10 renal) was 97.7% and the growth (ACHN renal) was 91.3%. The growth (CAKI-1 renal) was 92.6%, the growth (A498 renal) was 88.7% and the growth (CCRF-CEM leukemia) was 69.4%. For the same compound, the growth (SR leukemia) was 52.3%, the growth (RPMI-8226 leukemia) was 69.5% and the growth (OVCAR-8 ovarian) was 82.8%. It also gave a growth (OVCAR-5 ovarian) of 93.3%, a growth (OVCAR-4 ovarian) of 105% and a growth (SK-OV-3 ovarian) of 104%. It also gave a growth (IGROV1 ovarian) of 110%, a growth (OVCAR-3 ovarian) of 101% and a growth (NCI/ADR-RES ovarian) of 68.4%.

In the case of `CC(=O)/C(Br)=C/c1ccc(Br)o1`, the growth (SK-MEL-2 melanoma) is reported as 99.2%, the growth (EKVX NSCLC) is reported as 105% and the growth (SN12C renal) is reported as 73.5%. For the same compound, the growth (UO-31 renal) was 52.7%, the growth (TK-10 renal) was 71.5% and the growth (ACHN renal) was 60.1%. The growth (CAKI-1 renal) was 26.1%, the growth (CCRF-CEM leukemia) was -31% (active) and the growth (MOLT-4 leukemia) was -15.4% (active). The growth (SR leukemia) was -18.2% (active), the growth (RPMI-8226 leukemia) was 67.1% and the growth (OVCAR-8 ovarian) was 79%. For the same compound, the growth (OVCAR-5 ovarian) was 95.6%, the growth (OVCAR-4 ovarian) was 86.1% and the growth (SK-OV-3 ovarian) was 104%. The growth (IGROV1 ovarian) was 86.9%, the growth (OVCAR-3 ovarian) was 23.5% and the growth (HS 578T breast) was 26.7%. For the same compound, the growth (NCI/ADR-RES ovarian) was 93.9%.

`Cc1ccc(NC(=O)c2ccc(Nc3ncnc4c3cnn4-c3cccc(F)c3)cc2)cc1` was tested, and the growth (SK-MEL-2 melanoma) was 104%, the growth (EKVX NSCLC) was 102% and the growth (SN12C renal) was 96.2%. The growth (UO-31 renal) was 90.8%, the growth (TK-10 renal) was 105% and the growth (ACHN renal) was 98.4%. The growth (CAKI-1 renal) was 90.7%, the growth (CCRF-CEM leukemia) was 95.5% and the growth (MOLT-4 leukemia) was 96.3%. For the same compound, the growth (SR leukemia) was 92.7%, the growth (RPMI-8226 leukemia) was 90.2% and the growth (OVCAR-8 ovarian) was 97.6%. The growth (OVCAR-5 ovarian) was 99.6%, the growth (OVCAR-4 ovarian) was 98.9% and the growth (SK-OV-3 ovarian) was 109%. For the same compound, the growth (IGROV1 ovarian) was 97.9%, the growth (OVCAR-3 ovarian) was 106% and the growth (HS 578T breast) was 96.6%. It also gave a growth (NCI/ADR-RES ovarian) of 98.8%.

Compound `O=C(Nc1ccc(Cl)cc1)C1=NCCCCN1` has a growth (SK-MEL-2 melanoma) of 97.7%, a growth (EKVX NSCLC) of 80% and a growth (SN12C renal) of 94.5%. It also gave a growth (UO-31 renal) of 55.4%, a growth (TK-10 renal) of 90% and a growth (ACHN renal) of 59.1%. The growth (CAKI-1 renal) was 53.8%, the growth (CCRF-CEM leukemia) was 89.2% and the growth (MOLT-4 leukemia) was 95.4%. It also gave a growth (SR leukemia) of 116%, a growth (RPMI-8226 leukemia) of 96.3% and a growth (OVCAR-8 ovarian) of 91%. The growth (OVCAR-5 ovarian) was 85.6%, the growth (OVCAR-4 ovarian) was 109% and the growth (SK-OV-3 ovarian) was 88.1%. The growth (IGROV1 ovarian) was 79.8%, the growth (OVCAR-3 ovarian) was 96.9% and the growth (HS 578T breast) was 97.9%. The growth (NCI/ADR-RES ovarian) was 89.3%.

In the case of `COc1ccc(C2=C/C(=C\c3ccccc3O)C(=O)N2Cc2ccccc2)cc1`, the growth (SK-MEL-2 melanoma) is reported as 51.4%, the growth (EKVX NSCLC) is reported as 82.1% and the growth (SN12C renal) is reported as 95.8%. For the same compound, the growth (UO-31 renal) was 68.4%, the growth (TK-10 renal) was 85.3% and the growth (ACHN renal) was 93.4%. It also gave a growth (CAKI-1 renal) of 93.2%, a growth (A498 renal) of 98.3% and a growth (CCRF-CEM leukemia) of 73.4%. For the same compound, the growth (SR leukemia) was 45.2%, the growth (RPMI-8226 leukemia) was 63% and the growth (OVCAR-5 ovarian) was 111%. It also gave a growth (OVCAR-4 ovarian) of 92.6%, a growth (SK-OV-3 ovarian) of 73.8% and a growth (IGROV1 ovarian) of 77.5%. For the same compound, the growth (OVCAR-3 ovarian) was 92.9%, the growth (HS 578T breast) was 74.8% and the growth (NCI/ADR-RES ovarian) was 79.9%.

Reference: PubChem BioAssay (NCI)
